PTHR1 ag – PTHR1 (human) receptor agonism; Q03431; AID 743266; HEK293 GP2 PTHR1 cells, GloSensor cAMP luminescence, 1 h; Potency, µM (series often up to 115 µM), for inactives: at the highest dose activation, hits mostly activators; 410,000 tested, 0.075% active; further: nearly all actives have a fitted effect of over 55% in size
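HEK-293-derived GP2 cells expressing PTHR1 and a GloSensor cAMP reporter, 3,000/well, plated overnight, given luciferin plus IBMX (each 0.5 mM as added) for 1 h at 37 °C, then compound for 1 h at 37 °C. Luminescence was read after 15 min at room temperature.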
GLS inh – glutaminase GLS (human) inhibition; GLS enzymatic activity, qHTS titration; Potency, µM (highest dose often 45.5 µM), inactives show at the top dose activity change, negative = inhibition, most hits filed as inhibitors; 410,000 tested, 0.21% active; further: on the % scale 0 is the no-effect control and ±100 the full control effect
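Human kidney-isoform GLS in 45 mM KH2PO4 pH 8.2, 0.02% Tween-20, with compound, started with 1mM L-Glutamine (added stock). Glutamate oxidase/HRP/Amplex red coupled fluorescence read at start and after 30 min at RT.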
GLP1R ag – agonists of human GLP-1 receptor | HEK293 GLP-1R CRE-luciferase, luminescence, 4-6 h; cells express a hypersensitive GLP-1R form | Potency, µM (top dose mostly 45.6 µM), for the others: at the top dose activation, actives largely listed as activators | 380,000 tested, 0.007% active | AID 624172; further: % of control where 0% means no effect
Target sequence (P43220 whole entry, looked up): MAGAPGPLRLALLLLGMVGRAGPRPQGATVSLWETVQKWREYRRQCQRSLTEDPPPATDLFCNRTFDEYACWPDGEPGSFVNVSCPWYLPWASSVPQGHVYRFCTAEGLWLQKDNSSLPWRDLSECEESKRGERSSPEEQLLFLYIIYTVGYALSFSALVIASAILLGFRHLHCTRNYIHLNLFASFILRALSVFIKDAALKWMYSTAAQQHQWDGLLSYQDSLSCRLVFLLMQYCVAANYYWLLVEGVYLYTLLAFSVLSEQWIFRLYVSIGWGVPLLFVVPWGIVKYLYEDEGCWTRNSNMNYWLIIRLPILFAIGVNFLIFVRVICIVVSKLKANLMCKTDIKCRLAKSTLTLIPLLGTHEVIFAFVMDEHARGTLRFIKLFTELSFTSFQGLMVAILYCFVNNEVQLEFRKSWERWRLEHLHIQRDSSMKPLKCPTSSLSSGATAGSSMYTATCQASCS
GLP1R inv ag – inverse agonists of human GLP-1 receptor; AID 624417; HEK293 GLP-1R CRE-luciferase, luminescence, 24 h; GLP-1R form is constitutively active; 410,000 tested, 1.6% active; Potency, µM (titrated, usually from 38.3 µM), inactives show at the top dose activity change, negative = inhibition, hits mostly inhibitors; further: on the % scale 0 is the no-effect control and ±100 the full control effect; nearly all actives have a fitted effect of over 55% in size
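HEK293 cells stably co-expressing a cAMP-responsive luciferase reporter and constitutively active GLP-1R were seeded, incubated 12 h, then exposed to compounds for 24 h at 37 C. Luminescence was read 12 min after detection reagent; inverse agonists lower signal.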
Glioma ERSR ind – inducers of ER stress response in human glioma cells; 420,000 tested, 0.02% active; U87-MG GRP78 promoter luciferase reporter, 16 h; AID 602332; Potency, µM, inactives show top-dose activation, hits mostly activators; further: series mostly up to about 76 µM; % of control where 0% means no effect; nearly all actives have a fitted effect of over 35% in size
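ERSR induction read as luciferase luminescence (Bright-Glo, 10 min at room temperature) in stably transfected human U87-MG glioma cells exposed to compounds for 16 h, using GRP78 as sensor.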
ALOX12 inh – inhibitors of human 12S-lipoxygenase ALOX12; P18054; purified 12hLO, xylenol orange hydroperoxide absorbance; Potency, µM (top dose mostly 108 µM), for inactives: at the top dose activity change, negative = inhibition, most hits filed as inhibitors; 580,000 tested, 1.1% active; further: on the % scale 0 is the no-effect control and ±100 the full control effect
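Hydroperoxide product was detected by ferrous iron/xylenol orange as the 573 to 405 nm absorbance ratio. Arachidonic acid at 40 uM (final) was turned over for 30 min at room temperature by 150 nM human 12hLO, pH 7.0 Hepes buffer, after 15 min compound preincubation.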
The depositor's hits bear a star; i = inactive; ? = inconclusive; / = no result given; ! = a repeat was not active; [ ] = another dose, or the depositor's remark. Sampled rows, rich in hits. Any-hit rate of the full collection: about 2.3%. The call rests on the fitted dose curve; in most records, active means well fitted curve in the direction sought with a large enough effect; inconclusive means small, poorly fitted or top-dose-only effect, or another doubt; inactive means no such curve, though single readings can be large; an effect the other way counts as inactive or inconclusive. Potency means the concentration at half of the fitted maximal effect.

SMILES	PTHR1 ag	GLS inh	GLP1R ag	GLP1R inv ag	Glioma ERSR ind	ALOX12 inh
CC1CCCCN1C(=O)CN1CCN(C(=O)CCc2c[nH]c3ccccc23)CC1 (configuration not stated)	/	/	/	/	/	-11.4%
CC(=O)Nc1ccc(S(=O)(=O)NN=Cc2ccc(Cl)c(Cl)c2)cc1	i	-3.4%	6.1%	?	-2.7%	?
O=[N+]([O-])c1ccc(S(=O)(=O)NN=Cc2ccc(Cl)c(Cl)c2)cc1	-14.6%	-4.4%	1.6%	-14.8%	-2.8%	17.8µM*
Cc1onc(-c2ccccc2Cl)c1C(=O)NC(=S)Nc1ccc(C(C)C)cc1	-19.4%	0.9%	-5.1%	3.98µM*	-1.7%	0.0%
CCn1nc(-c2ccccc2)c(-c2ccccc2)c(C(=O)Nc2nc(C)c(C(C)=O)s2)c1=O	i	7.5%	/	4.47µM*	-3.8%	-8.3%
Cn1c(=O)n(Cc2ccccc2)c(=O)c2c1nc(NCC1CCCO1)n2Cc1ccccc1 (configuration not stated)	-1.0%[57.5 µM]	-5.4%	0.6%	3.98µM*	0.3%	19.0%
CCOC(=O)CNc1ncc([N+](=O)[O-])cc1C#N	i	-5.5%	0.1%	24.8%	0.2%	-21.4%
CCOC(=O)c1c(C)n(-c2ccccc2)c2ccc(O)c(CN(C)C)c12	i	?	8.5%	8.91µM*	-5.8%	2.2%
Cc1ccc(OCC(=O)c2c(N)n(C)c(=O)n(C)c2=O)c([N+](=O)[O-])n1	-13.9%	14.1µM*	-6.6%	10.2%	4.4%	8.0%
COC(=O)c1ccc2nc(-c3ccc(F)cc3)c(Cc3ccsc3)n2c1	-88.9%	-3.9%	2.4%	22.3%	3.6%	7.08µM*
Cc1ccc(-c2nnc(-c3ccccc3)c(N3CCOCC3)n2)cc1	i	-5.6%	-0.1%	0.0%	-1.2%	-18.9%
CC(OC(=O)C1CC2CCCC(C1)C2=O)C(=O)c1ccc(Cl)cc1 (configuration not stated)	/	/	/	/	/	52.8%
O=C(NCCNC(=O)Nc1ccc(Cl)cc1)Nc1ccc(Cl)cc1	i	6.3%	-5.5%	0.7%	-3.8%	12.6µM*
O=C(Nc1ccc(Cl)c(S(=O)(=O)N2CCOCC2)c1)c1cc2ccccc2oc1=O	-25.3%	-0.5%	0.4%	13.1%	-0.9%	6.8%
COc1cccc2c1C(=O)c1c(O)c3c(c(O)c1C2=O)C[C@@](O)(C(=O)CO)C[C@@H]3OC1CC(N)C(O)C(C)O1 (some centres not stated)	i	-0.2%	-20.8%	4.47µM*	-0.9%	?
CCC12CN3CC(CC)(CN(C1)C3c1ccc(C)cc1)C2=O (configuration not stated)	/	/	/	/	/	-1.6%
COc1ccccc1N(C)S(=O)(=O)c1ccc(Cl)c(C(=O)N2CCC2)c1	-4.8%	3.8%	2.9%	-10.4%	-0.6%	-6.1%
O=C(Nc1ccc(OC(F)F)cc1)c1n[nH]c(=O)c2ccccc12	/	/	/	/	/	64.0%
Cc1ccnc(NC(=O)c2cc(-c3ccc(Cl)s3)nc3ccccc23)c1	i	-7.3%	6.3%	7.94µM*	-0.2%	-26.7%
COc1cccc(OC)c1C(=O)NCCc1c[nH]c2ccccc12	/	/	/	/	/	38.1%
COC(=O)c1ccc(-c2ccco2)n1Cc1nc(-c2ccc(OC)c(OC)c2)oc1C	-8.4%[57.5 µM]	18.0%	1.1%	10µM*	-2.2%	?
Cc1cccc(/C=C(\c2nc3ccccc3[nH]2)S(=O)(=O)c2ccccc2)c1	-34.8%	-0.5%	0.2%	5.01µM*	-14.7%	-11.4%
COc1ccc(C(C)=O)cc1CSCc1coc(-c2ccc(C)cc2C)n1	/	/	/	/	/	-36.6%
CN1CCC(C(=O)N2Cc3ccccc3CC3(CCCCN3CC3CCNC3)C2)CC1 (configuration not stated)	/	/	/	/	/	-4.8%[6.33 µM]
O=C(CSc1nc2cc(Cl)ccc2s1)NC1CCCCC1	/	/	/	/	/	-28.9%
SMILES	PTHR1 ag	GLS inh	GLP1R ag	GLP1R inv ag	Glioma ERSR ind	ALOX12 inh
Cc1ccc(S(=O)(=O)N2CCN(C(=O)c3cc4ccccc4oc3=O)CC2)cc1	/	/	/	/	/	-25.3%
COc1ccccc1-c1nc(Nc2ccncc2)c2ccccc2n1	/	/	/	/	-0.9%	28.2µM*
C/C(=N\NC(=O)c1ccc(F)cc1)c1ccccn1	-27.3%	-0.5%	0.1%	1.12µM*	-0.7%	9.7%
CSCCC1NC(=O)N(C(C)C(=O)Nc2cc(Cl)cc(Cl)c2)C1=O (configuration not stated)	-16.7%	-7.0%	3.3%	11.2µM*	-0.5%	0.0%
COc1ccc(S(=O)(=O)NCCN2CCOCC2)cc1Br	?	3.2%	0.9%	8.4%	0.4%	-0.6%
Cc1nc2cc(NC(=O)CNC(=O)c3ccco3)ccc2o1	/	/	/	/	/	-11.3%
COc1ccc(S(=O)(=O)NCCSCc2cccc(C)c2)cc1Br	-15.2%	3.6%	7.9%	11.2µM*	-3.6%	0.0%
Cn1ccnc1SCc1cn2cc(Br)ccc2n1	-13.3%[57.5 µM]	-6.1%	-20.6%	4.47µM*	-16.4%	475.2%
CCCN1CCC2(CCN([S+](=O)([O-])c3cccc(OC)c3)CC2)Oc2ccccc21	/	/	/	/	/	-2.1%
Fc1ccc(-n2[nH]nnc2=S)cc1N1CCCC1	-4.5%[57.5 µM]	67.9%	-0.2%	-9.9%	-2.0%	8.91µM*
CC1=NN(C(=O)c2ccccc2Br)C(O)(c2ccc(Cl)cc2)C1 (configuration not stated)	-24.0%	11.3%	10.5%	3.16µM*	-3.3%	0.0%
CCC(O)c1cnc(OCc2ccccc2)nc1OCc1ccccc1 (configuration not stated)	-16.0%	-8.0%	11.3%	10µM*	-3.9%	-3.7%
C[C@H](CO)N1C[C@H](C)[C@@H](CN(C)Cc2ccccc2)Oc2c(NS(=O)(=O)c3ccc(F)cc3)cccc2C1=O	-21.5%	1.2%	12.6%	21.4%	-0.8%	-1.3%
Cc1nn2c(N3CCN(CCO)CC3)c3c(nc2c1-c1ccccc1)CCCC3	-6.3%	-1.8%	25.7%	3.55µM*	-1.6%	401.2%
C=CCC(NC(C)=O)C(=O)O (configuration not stated)	/	/	/	/	/	6.7%
NC1CC1c1ccc2ccccc2c1 (configuration not stated)	/	/	/	/	/	10.2%
COc1ccc(NC(=O)c2cc3c(n2C)CCN(Cc2ccc(F)cc2)C3)cc1	/	/	/	/	/	17.8µM*
Cc1ncsc1C(=O)NC(C)c1ccc(F)cc1 (configuration not stated)	/	/	/	/	/	38.8%
CCN(CC)CCCNC(=O)c1cc2c(-c3cccc(OC)c3)nn(C)c2s1	-6.9%	0.3%	-7.1%	?	-0.6%	0.0%
